Measured values reported in PubChem BioAssay AID1159580 (chemical genetic matrix, 2015).
Hit rate of the full screen: of about 5,500 compounds, about 2,000 (36%) were called active. Not shown: some 18% with an inconclusive outcome. Cut-off read from the data, not from the text of the source: active = normalized growth mostly below about 0.91 (no sharp cut-off); inconclusive = no clear call, values can overlap the other calls; inactive = mostly above about 0.92. The list shows a part of the results.

Assay: chemical genetic growth profiling, strain panel (AID 1159580);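 note: tested at 20 µM; growth read once vehicle control cultures reached saturation at 30 °C; 1 = growth at the plate median or of vehicle wells; lower values mean less growth of the strain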
Settings: S. cerevisiae deletion strains, growth OD

Measured: normalized growth

CN(C(=O)CCCOc1ccc2[nH]c(=O)ccc2c1)C1CCCCC1
inactive: locus YAL013W, strain DEP1, hits give low values 1.01 | locus YAL040C, strain CLN3, hits give low values 0.998 | locus YCL061C, strain MRC1 (second series), hits give low values 0.998 | locus YDR150W, strain NUM1, hits give low values 0.99 | locus YDR363W, strain ESC2, hits give low values 1 | locus YER002W, strain NOP16, hits give low values 0.989 | locus YMR263W, strain SAP30, hits give low values 0.989 | locus YMR307W, strain GAS1, hits give low values 1.01 | locus YNL175C, strain NOP13, hits give low values 1.01 | locus YNL197C, strain WHI3, hits give low values 1.02 | locus YNL224C, strain SQS1, hits give low values 0.989 | locus YOR083W, strain WHI5 (second series), hits give low values 0.993 | locus YPL055C, strain LGE1, hits give low values 1 | locus YPL241C, strain CIN2, hits give low values 0.999
